Test results as given in PubChem BioAssay AID1511 (Johns Hopkins Ion Channel Center, 2009).
The campaign covered roughly 310,000 compounds. About 1,600 (0.52%) were called active. The sample holds actives, similar compounds and a random draw of the others, so the mix is not that of the screen.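 How the source made its calls: active means activation above the mean of controls blocked by dofetilide plus 5 SD; inactive means the rest.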 Square brackets hold non-standard residues; d marks the D form. Peptide text beside a SMILES is read from it. ξ: configuration not given here. ξM = CSCCC(N)C(=O)O

These compounds were tested against Voltage-gated inwardly rectifying potassium channel KCNH2 (Homo sapiens) (UniProt Q12809) (assay: hERG rescue from dofetilide block, primary screen, cell-based, CHO-hERG, FluxOR thallium flux, dofetilide IC70 (AID 1511;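 further: thallium influx through hERG after potassium depolarization seen as dye fluorescence rise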)). Settings: dofetilide IC70 present, at 10 µM, stronger effect = higher value.
Sequence of Voltage-gated inwardly rectifying potassium channel KCNH2 (Homo sapiens) (Q12809 whole entry, looked up): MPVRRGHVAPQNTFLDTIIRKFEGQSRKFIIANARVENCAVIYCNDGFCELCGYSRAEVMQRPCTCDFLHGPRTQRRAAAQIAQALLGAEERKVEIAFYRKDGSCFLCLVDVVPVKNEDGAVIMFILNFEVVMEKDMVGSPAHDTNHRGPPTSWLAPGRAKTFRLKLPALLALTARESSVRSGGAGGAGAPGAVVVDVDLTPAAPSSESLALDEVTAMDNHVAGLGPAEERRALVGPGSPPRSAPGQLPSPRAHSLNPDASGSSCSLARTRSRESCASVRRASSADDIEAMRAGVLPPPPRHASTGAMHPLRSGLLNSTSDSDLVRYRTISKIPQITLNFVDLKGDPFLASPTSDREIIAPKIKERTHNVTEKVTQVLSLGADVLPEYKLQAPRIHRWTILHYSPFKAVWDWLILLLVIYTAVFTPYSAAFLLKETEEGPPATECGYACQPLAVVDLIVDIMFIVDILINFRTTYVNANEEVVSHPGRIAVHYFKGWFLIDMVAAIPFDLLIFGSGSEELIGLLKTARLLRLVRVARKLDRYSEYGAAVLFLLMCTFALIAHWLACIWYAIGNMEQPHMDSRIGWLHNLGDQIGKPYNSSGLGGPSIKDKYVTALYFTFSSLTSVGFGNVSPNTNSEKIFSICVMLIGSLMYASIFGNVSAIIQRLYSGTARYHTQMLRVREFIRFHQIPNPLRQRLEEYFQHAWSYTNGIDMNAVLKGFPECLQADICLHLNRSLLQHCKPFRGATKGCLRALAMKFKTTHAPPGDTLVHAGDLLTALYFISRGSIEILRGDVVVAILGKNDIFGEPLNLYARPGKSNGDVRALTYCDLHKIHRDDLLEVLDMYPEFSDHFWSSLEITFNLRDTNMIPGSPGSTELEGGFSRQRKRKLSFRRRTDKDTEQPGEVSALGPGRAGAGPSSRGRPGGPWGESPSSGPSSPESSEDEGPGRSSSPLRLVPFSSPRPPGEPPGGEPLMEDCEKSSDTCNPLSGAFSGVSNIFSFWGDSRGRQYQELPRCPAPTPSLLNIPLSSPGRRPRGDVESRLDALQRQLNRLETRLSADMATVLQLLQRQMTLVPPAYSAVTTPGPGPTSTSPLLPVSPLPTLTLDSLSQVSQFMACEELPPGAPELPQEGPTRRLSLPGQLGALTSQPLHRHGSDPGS
`Cc1onc(-c2ccc(Cl)cc2)c1-c1ccnn1S(=O)(=O)c1ccc(Cl)cc1` was tested, and the activation (rescue from dofetilide block), less the hit threshold was -7.23% (inactive).
`N#Cc1c(-c2ccccc2)cc(-c2ccccc2)nc1SCC(=O)O` was tested, and the activation (rescue from dofetilide block), less the hit threshold was -12.9% (inactive).
For `COc1ccc(-c2cn(-c3ccc(OC)cc3)c(=S)[nH]2)cc1`, the activation (rescue from dofetilide block), less the hit threshold was -3.47% (inactive).
With `OC1CN=C2Sc3ccccc3N2C1` (stereo not given) the activation (rescue from dofetilide block), less the hit threshold was 4.61% (active).
In the case of `CCN1CCCC1CNC(=O)Cn1cnc2ccc(S(=O)(=O)N3CCC(C)CC3)cc2c1=O` (stereo not given), the activation (rescue from dofetilide block), less the hit threshold is reported as 7.23% (active).
In the case of `O=c1c2cc(Br)ccc2nc(-c2cccc(Cl)c2)n1O`, the activation (rescue from dofetilide block), less the hit threshold is reported as 59% (active).
With `CCn1c(=S)[nH]c2sc3c(c2c1=O)CCCCC3` the activation (rescue from dofetilide block), less the hit threshold was 37.3% (active).
`O=C(CCc1ccccc1)NCCc1cccs1` was tested, and the activation (rescue from dofetilide block), less the hit threshold was -5.64% (inactive).
For `CCc1ccc(NC(=O)C(=O)NNC(=O)c2cccs2)cc1`, the activation (rescue from dofetilide block), less the hit threshold was 46.7% (active).
In the case of `CCc1nnc(NC(=O)c2c(O)c3c([nH]c2=O)CCCC3)s1`, the activation (rescue from dofetilide block), less the hit threshold is reported as -12.7% (inactive).
In the case of `CCN1CCc2nc(NC(=O)c3cc(F)c(F)cc3Cl)sc2C1`, the activation (rescue from dofetilide block), less the hit threshold is reported as 15.1% (active).
For `N=c1oc2ccccc2cc1C(=O)N/N=C/c1ccccc1`, the activation (rescue from dofetilide block), less the hit threshold was -8.66% (inactive).
`CCOc1ccc(N=C2SC(C(=O)O)CC(=O)N2C)cc1` (stereo not given) was tested, and the activation (rescue from dofetilide block), less the hit threshold was -10.3% (inactive).
`Oc1c(Cl)cc(Cl)cc1/C=N/c1ncn[nH]1` was tested, and the activation (rescue from dofetilide block), less the hit threshold was 15.4% (active).
In the case of `Cc1cc(Br)ccc1NC(=S)NC1CCCC1`, the activation (rescue from dofetilide block), less the hit threshold is reported as -9.68% (inactive).
In the case of `CCN(CC)C(=O)CSc1nnc(C2CCCCC2)o1`, the activation (rescue from dofetilide block), less the hit threshold is reported as -6.69% (inactive).
For `O=C1CCN(CCc2ccccc2)CCN1CCOc1ccccc1`, the activation (rescue from dofetilide block), less the hit threshold was -5.23% (inactive).
For `CCOC(=O)c1cccc(NC(=O)CN(c2ccc(C)cc2)S(=O)(=O)c2c(C)noc2C)c1`, the activation (rescue from dofetilide block), less the hit threshold was -0.14% (inactive).
In the case of `S=c1ccc2ccccc2[nH]1`, the activation (rescue from dofetilide block), less the hit threshold is reported as -11.4% (inactive).
`COc1ccc(CNS(=O)(=O)c2cc(-c3cc(C)no3)ccc2C(C)C)cc1` was tested, and the activation (rescue from dofetilide block), less the hit threshold was -6.05% (inactive).
In the case of `Cc1cc(C)c2nc(NC(=O)C3CCCO3)sc2c1` (stereo not given), the activation (rescue from dofetilide block), less the hit threshold is reported as 5.12% (active).
With `CCOC(=O)c1c(NC(=O)C2(C)Cc3ccccc3C(=O)O2)sc2c1CCCC2` (stereo not given) the activation (rescue from dofetilide block), less the hit threshold was -5.83% (inactive).
With `COC(=O)C(C)N=Cc1ccccc1` (stereo not given) the activation (rescue from dofetilide block), less the hit threshold was -14% (inactive).
`CN(c1ccccc1)S(=O)(=O)c1ccc(Cl)c(C(=O)OCC(=O)N2CCOCC2)c1` was tested, and the activation (rescue from dofetilide block), less the hit threshold was 4.51% (inactive).
In the case of `NC1=NN(c2cccc(C(=O)O)c2)C(=O)C1`, the activation (rescue from dofetilide block), less the hit threshold is reported as -7.19% (inactive).
`COc1ccc(S(=O)(=O)N2CCOC2CNC(=O)C(=O)NCc2ccncc2)cc1OC` (stereo not given) was tested, and the activation (rescue from dofetilide block), less the hit threshold was -6.76% (inactive).
`CC1CC(C)CN(C(=O)CSc2ccsc2[N+](=O)[O-])C1` (stereo not given) was tested, and the activation (rescue from dofetilide block), less the hit threshold was -2.19% (inactive).
With `Cc1ccc(NC(=O)c2cc([N+](=O)[O-])ccc2Cl)c(O)c1` the activation (rescue from dofetilide block), less the hit threshold was -3.14% (inactive).
In the case of `CN(CCc1cn[nH]c1)C(=O)CC1C(=O)NCCN1Cc1cccc(Oc2ccccc2)c1` (stereo not given), the activation (rescue from dofetilide block), less the hit threshold is reported as -5.68% (inactive).
For `COc1ccc(C(=O)N2CCCN(C)CC2)c(OC)c1`, the activation (rescue from dofetilide block), less the hit threshold was 0.38% (inactive).
In the case of `CCOC(=O)c1cc(-c2ccc(Cl)s2)nc2c1c(C)nn2C`, the activation (rescue from dofetilide block), less the hit threshold is reported as -9.55% (inactive).
With `CCc1ccc(C2N3CC4([N+](=O)[O-])CN2CC([N+](=O)[O-])(C3)C4(C)C)cc1` (stereo not given) the activation (rescue from dofetilide block), less the hit threshold was -4.31% (inactive).
With `Oc1ccc(N=Nc2nccs2)c(O)c1` the activation (rescue from dofetilide block), less the hit threshold was -0.07% (inactive).
For `O=C(Cn1cnc2ccccc2c1=O)Nc1cccc(S(=O)(=O)N2CCCCC2)c1`, the activation (rescue from dofetilide block), less the hit threshold was -13.8% (inactive).
`O=C(COC(=O)c1ccco1)NCc1ccc(Cl)cc1` was tested, and the activation (rescue from dofetilide block), less the hit threshold was -0.71% (inactive).
For `C[N+](C)(C)CCNC(=O)c1c(O)c2c([nH]c1=O)CCCC2`, the activation (rescue from dofetilide block), less the hit threshold was 4.89% (active).
With `S=c1[nH]c(-c2cccs2)cn1-c1ccccc1` the activation (rescue from dofetilide block), less the hit threshold was 8.23% (active).
In the case of `Cc1cc(C)c(S(=O)(=O)c2ccccc2)c(OC(=O)c2c(F)cccc2Cl)n1`, the activation (rescue from dofetilide block), less the hit threshold is reported as 8.53% (active).
With `O=C(CN1CCN(S(=O)(=O)c2cc(Cl)ccc2Cl)CC1)c1ccc(O)c(O)c1` the activation (rescue from dofetilide block), less the hit threshold was -1.99% (inactive).
For `O=C(C1CCCN1S(=O)(=O)c1ccc(Br)cc1)N1CCOCC1` (stereo not given), the activation (rescue from dofetilide block), less the hit threshold was -0.78% (inactive).
In the case of `CCCCOC(=O)NCN1C(=O)C2C3C=CC(C3)C2C1=O` (stereo not given), the activation (rescue from dofetilide block), less the hit threshold is reported as -3.35% (inactive).
In the case of `O=C(CN(CC1CCCO1)C(=O)CNS(=O)(=O)c1ccccc1)NCc1ccccc1` (stereo not given), the activation (rescue from dofetilide block), less the hit threshold is reported as -7.03% (inactive).
With `CSc1cccc(NC(=O)CN2C(=O)COc3ccc(S(=O)(=O)N4CCOCC4)cc32)c1` the activation (rescue from dofetilide block), less the hit threshold was -8.66% (inactive).
For `O=C(N/N=C/c1cccnc1)c1cc2ccccc2cc1O`, the activation (rescue from dofetilide block), less the hit threshold was -0.07% (inactive).
For `C=CCN1C=C2C(=O)C(C)(OC(=O)CCc3ccccc3)C(=O)C=C2C=C1c1ccc(C#N)cc1` (stereo not given), the activation (rescue from dofetilide block), less the hit threshold was -7.84% (inactive).
For `C=CCN1C(=O)C(Cc2cccc(Cl)c2)S/C1=N/N=C/c1ccco1` (stereo not given), the activation (rescue from dofetilide block), less the hit threshold was -5.7% (inactive).
For `S=C(Cc1ccc(Cl)cc1)N1CCOCC1`, the activation (rescue from dofetilide block), less the hit threshold was -11.3% (inactive).
In the case of `O=C(COC(=O)c1cnc(Cl)c(Cl)c1)NCc1ccco1`, the activation (rescue from dofetilide block), less the hit threshold is reported as 40.4% (active).
With `O=C(COC(=O)c1cc(S(=O)(=O)N2CCCCC2)ccc1Cl)NCc1ccco1` the activation (rescue from dofetilide block), less the hit threshold was -13.9% (inactive).
With `CCOc1cc(CNn2c(C)nnc2SCC(=O)NC(C)(C)C)ccc1OCC(=O)NC(C)(C)C` the activation (rescue from dofetilide block), less the hit threshold was -9.51% (inactive).
`CCN(CC)c1ccc(C(=O)c2cnc(/N=C/N(C)C)s2)cc1` was tested, and the activation (rescue from dofetilide block), less the hit threshold was -22% (inactive).
With `O=C1NC(c2ccccc2)Oc2ccccc21` (stereo not given) the activation (rescue from dofetilide block), less the hit threshold was -10.1% (inactive).
With `Cc1cccc(NC(=S)NCCN(C2CCCCC2)C2CCCC2)c1` the activation (rescue from dofetilide block), less the hit threshold was -7.92% (inactive).
In the case of `Cn1c(CC(=O)Nc2ccc(F)cc2)nnc1SCC(=O)NC1CCCCC1`, the activation (rescue from dofetilide block), less the hit threshold is reported as -1.47% (inactive).
With `Cc1cc(O)c(C(=O)/C=C/c2c(F)c(F)c(F)c(F)c2F)c(=O)o1` the activation (rescue from dofetilide block), less the hit threshold was -23.3% (inactive).
`Cc1ccc(C(=O)NC(=S)Nc2ccccc2C)cc1` was tested, and the activation (rescue from dofetilide block), less the hit threshold was -5.4% (inactive).
In the case of `COc1cc(Br)cc(/C=N/c2ncn[nH]2)c1O`, the activation (rescue from dofetilide block), less the hit threshold is reported as -7.59% (inactive).
For `COc1ccc(/C=C2/S/C(=N/N=C3\CC4CCC3(C)C4(C)C)NC2=O)cc1` (stereo not given), the activation (rescue from dofetilide block), less the hit threshold was 19.7% (active).
For `CCN1CCN(c2nc(Nc3cccc(F)c3)nc(N)c2[N+](=O)[O-])CC1`, the activation (rescue from dofetilide block), less the hit threshold was 1.19% (inactive).
In the case of `Cc1cccc(Cn2cnc3c(N)c(C)c(C)cc32)c1`, the activation (rescue from dofetilide block), less the hit threshold is reported as -4.77% (inactive).
In the case of `CCCCNC(=O)c1ccc(-n2c(=S)[nH]c3ccccc3c2=O)cc1`, the activation (rescue from dofetilide block), less the hit threshold is reported as -10.5% (inactive).
`CCCNC(=O)COc1coc(CN2CCN(Cc3ccccc3)CC2)cc1=O` was tested, and the activation (rescue from dofetilide block), less the hit threshold was -2.43% (inactive).
`Cc1nc2ccc(C(=O)N/N=C/c3ccc(O)cc3)cc2[nH]1` was tested, and the activation (rescue from dofetilide block), less the hit threshold was -13.1% (inactive).
In the case of `COC(=O)CNC(=O)C(CCSC)NC(C)=O` (stereo not given) (Ac-[ξM]-Gly-OMe), the activation (rescue from dofetilide block), less the hit threshold is reported as -1.31% (inactive).
`O=C(NC(=S)NC1CCCCC1)c1ccc(Cl)cc1` was tested, and the activation (rescue from dofetilide block), less the hit threshold was -1.76% (inactive).
In the case of `CC(C)c1nc2ccc(C(=O)O)cc2[nH]1`, the activation (rescue from dofetilide block), less the hit threshold is reported as -0.43% (inactive).
With `Cc1cccc(C(=O)NCCCN(C)CCCNC(=O)c2cccc(C)c2)c1` the activation (rescue from dofetilide block), less the hit threshold was -3.82% (inactive).
In the case of `CC(=O)Nc1ccc(NC(=O)CSc2nnnn2C2CCCCC2)cc1`, the activation (rescue from dofetilide block), less the hit threshold is reported as -7.91% (inactive).
For `Oc1ccc2ccccc2c1N=Nc1nccs1`, the activation (rescue from dofetilide block), less the hit threshold was 29.7% (active).
With `Cc1cc(=O)oc2c1c(C)nn2-c1ccc(Cl)cc1` the activation (rescue from dofetilide block), less the hit threshold was -1.68% (inactive).
In the case of `Cc1cc(OCCN2CCCC2)cc(C(C)C)c1`, the activation (rescue from dofetilide block), less the hit threshold is reported as -6.59% (inactive).
`Cc1ccc(S(=O)(=O)c2c[nH]c3ccc(C)cc3c2=O)cc1` was tested, and the activation (rescue from dofetilide block), less the hit threshold was -9.36% (inactive).
For `COCCN1C=C2C(=O)C(C)(OC(=O)C3CCCC3)C(=O)C=C2C=C1c1ccsc1` (stereo not given), the activation (rescue from dofetilide block), less the hit threshold was -7.58% (inactive).
For `Clc1cccc(N=C2NN=C(c3ccc4c(c3)OCCO4)CS2)c1`, the activation (rescue from dofetilide block), less the hit threshold was -12.5% (inactive).
In the case of `Cc1ccc(NC(=O)C(CC(=O)O)C2CCCO2)c(C)c1` (stereo not given), the activation (rescue from dofetilide block), less the hit threshold is reported as -3.96% (inactive).
